Source: PubChem BioAssay (Tox21)
Values without a mark were called inactive. Results filed as inconclusive are left out. A call without a number means that no potency is given here. The source made the active and inactive calls. Unless noted, calls follow the shape of the dose curve; as a rule, active = well fitted curve in the direction sought with a large enough effect in the repeat runs; inconclusive = weak or mixed curves; inactive = no such curve, though single readings can be large; an effect the other way counts as inactive or inconclusive.

How the values were obtained:
[1] = A CellTox Green Cytotoxicity Assay to monitor cytotoxicity in HepG2 cells - 0 hour (AID 1224882); also: nearly all actives have a fitted effect of over 35% in size
In short: (§1)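 Read-out is fluorescence of a cyanine dye excluded from live cells that stains DNA of dead HepG2 cells, with signal proportional to cytotoxicity. Plates were read at 0, 8, 16, 24, 32 and 40 h after compound addition.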

[2] = A CellTox Green Cytotoxicity Assay to monitor cytotoxicity in HepG2 cells - 32 hour (AID 1224883); also: nearly all actives have a fitted effect of over 50% in size
In short: as §1

[3] = A CellTox Green Cytotoxicity Assay to monitor cytotoxicity in HEK293 cells - 8 hour (AID 1224884); also: nearly all actives have a fitted effect of over 35% in size
In short: (§2)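 Nonlytic real-time cytotoxicity: HEK293 + CellTox Green reagent plated, 5 h preincubation, pintool compound addition (23 nL in DMSO), 37 C for 40 h, fluorescence measured at successive time points.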

[4] = qHTS RealTime-Glo MT Cell Viability Assay in HepG2 cells - 16 hour (AID 1224885); also: nearly all actives have a fitted effect of over 50% in size
In short: (§3)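 Real-time, nonlytic viability: 600 HepG2 cells/well mixed with NanoLuc enzyme plus prosubstrate; 5 h settle, compound (DMSO) added by pintool; luminescence monitored over 40 h at 37 C.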

[5] = qHTS RealTime-Glo MT Cell Viability Assay in HEK293 cells - 24 hour (AID 1224886); also: top concentration of the series differs between compounds; nearly all actives have a fitted effect of over 50% in size
In short: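 Cells + reagent dispensed (600 cells/well, HEK293) → 5 h at 37 C/5% CO2 → 23 nL compound in DMSO pinned → 40 h at 37 C → luminescence read at 0, 8, 16, 24, 32, 40 h.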

[6] = qHTS RealTime-Glo MT Cell Viability Assay in HEK293 cells - 8 hour (AID 1224887); also: top concentration of the series differs between compounds; nearly all actives have a fitted effect of over 50% in size
In short: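 Cells were seeded together with NanoLuc luciferase and a prosubstrate that viable cells reduce to a luciferase substrate. After a 5 h incubation at 37 C/5% CO2, compounds were added and luminescence was measured repeatedly during 40 h of treatment.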

[7] = A CellTox Green Cytotoxicity Assay to monitor cytotoxicity in HEK293 cells - 16 hour (AID 1224888); also: nearly all actives have a fitted effect of over 35% in size
In short: as §2

[8] = qHTS RealTime-Glo MT Cell Viability Assay in HepG2 cells - 0 hour (AID 1224889); also: nearly all actives have a fitted effect of over 50% in size; also: potency is read from the fitted curve at half-maximal effect
In short: as §3

[9] = A CellTox Green Cytotoxicity Assay to monitor cytotoxicity in HepG2 cells - 8 hour (AID 1224890); also: nearly all actives have a fitted effect of over 45% in size
In short: as §1

[10] = qHTS assay to identify small molecule antagonists of the estrogen receptor alpha (ER-alpha) signaling pathway using the BG1 cell line in the presence of 0.1 nM 17-beta-estradiol - cell viability counter screen (AID 1259241); also: nearly all actives have a fitted effect of over 40% in size
In short: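 Estradiol-stimulated (0.1 nM) VM7Luc4E2 cells exposed to compounds 22 hr; viability measured by fluorescence of cleaved CellTiter-Fluor substrate after 30 min.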

[11] = qHTS assay to identify small molecule antagonists of the androgen receptor (AR) signaling pathway using the MDA cell line in the presence of 0.5 nM R1881 - cell viability counter screen (AID 1259242); also: nearly all actives have a fitted effect of over 45% in size
In short: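 Counter screen for cytotoxicity run in the same wells as the AR antagonist reporter screen: MDA-kb2 cells were treated 16 hr with test compounds and 0.5 nM R1881, then live-cell protease activity was measured by fluorescence.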

[12] = biological target: Estrogen receptor (Homo sapiens) (UniProt P03372); test: qHTS assay to identify small molecule antagonists of the estrogen receptor alpha (ER-alpha) signaling pathway using the BG1 cell line in the presence of 0.1 nM 17-beta-estradiol (AID 1259244); also: nearly all actives have a fitted effect of over 50% in size
Estrogen receptor (Homo sapiens), sequence (P03372 whole entry, looked up): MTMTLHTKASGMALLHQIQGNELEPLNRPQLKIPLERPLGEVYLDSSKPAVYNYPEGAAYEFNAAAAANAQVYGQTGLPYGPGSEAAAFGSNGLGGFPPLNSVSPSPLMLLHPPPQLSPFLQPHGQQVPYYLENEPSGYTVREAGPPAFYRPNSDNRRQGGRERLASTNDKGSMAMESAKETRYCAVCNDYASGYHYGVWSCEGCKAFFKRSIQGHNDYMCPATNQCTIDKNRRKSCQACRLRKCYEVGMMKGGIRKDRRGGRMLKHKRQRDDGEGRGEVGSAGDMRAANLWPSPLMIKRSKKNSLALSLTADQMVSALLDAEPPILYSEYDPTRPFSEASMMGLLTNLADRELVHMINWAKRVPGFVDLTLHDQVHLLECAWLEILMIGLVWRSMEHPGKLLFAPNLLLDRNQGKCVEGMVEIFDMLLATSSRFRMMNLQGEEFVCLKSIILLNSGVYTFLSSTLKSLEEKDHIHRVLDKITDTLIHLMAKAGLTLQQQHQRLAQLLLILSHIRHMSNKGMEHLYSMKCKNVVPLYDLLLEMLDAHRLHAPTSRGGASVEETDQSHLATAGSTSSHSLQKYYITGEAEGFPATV
In short: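 Cells: VM7Luc4E2, endogenous ER-alpha, 4x ERE-luc stable. Pre-culture 5 d, phenol red-free, charcoal-stripped FBS. Plated 24 h, compound + E2 0.1 nM final, 22 h 37C/5% CO2. Readout ONE-Glo luminescence.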

[13] = qHTS assay to identify small molecule HDAC inhibitors (AID 1259364); also: top concentration of the series differs between compounds; nearly all actives have a fitted effect of over 45% in size
In short: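 Luminescence from a cell-permeant luminogenic class I/II HDAC substrate reports endogenous deacetylase activity in intact HCT-116 cells treated with compounds for 2 h.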

[14] = qHTS assay to identify small molecule HDAC inhibitors - cell viability counter screen (AID 1259365)
In short: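 After overnight seeding at 1,500 cells per well, wild-type HCT-116 cultures took up compounds in DMSO for 2hr at 37 C. Viable cell content came from luminescence with CellTiter-Glo.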

[15] = qHTS assay to identify small molecule agonists of the sonic hedgehog signaling (Shh) pathway - cell viability counter screen (AID 1259366); also: nearly all actives have a fitted effect of over 50% in size
In short: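 Same-well cytotoxicity read. Gli1-Luc reporter 3T3 cells; compounds 24hr, 37C/5% CO2; CellTiter-Fluor fluorescence.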

[16] = qHTS assay to identify small molecule agonists of the sonic hedgehog signaling (Shh) pathway (AID 1259368; calls by dose curve;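 also: NIH/3T3-derived 3T3Gli1-Luc cells carrying a stable Gli1-driven firefly luciferase reporter; series mostly up to about 92 µM; nearly all actives have a fitted effect of over 15% in size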)
In short: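 3T3Gli1-Luc (NIH/3T3 clone, stable Gli1-Luc); 4 hr pre-incubation, then cpd in DMSO 24 hr, 37 C/5% CO2; luciferase reagent 30 min RT; luminescence.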

[17] = qHTS assay to identify small molecule antagonists of the sonic hedgehog signaling (Shh) pathway (AID 1259369; calls by dose curve; also: nearly all actives have a fitted effect of over 45% in size; also: potency is read from the fitted curve at half-maximal effect)
In short: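 3T3Gli1-Luc, conditioned-medium-stimulated, 24hr cpd, 37C/5% CO2; Gli1-driven firefly Luc luminescence after 30min RT with luciferase reagent. Cells plated 4hr before cpd.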

[18] = biological target: Androgen receptor (Homo sapiens) (UniProt P10275); test: qHTS assay to identify small molecule antagonists of the androgen receptor (AR) signaling pathway using the MDA cell line in the presence of 0.5 nM R1881 (AID 1259243); also: nearly all actives have a fitted effect of over 50% in size
Androgen receptor (Homo sapiens), sequence (P10275 whole entry, looked up): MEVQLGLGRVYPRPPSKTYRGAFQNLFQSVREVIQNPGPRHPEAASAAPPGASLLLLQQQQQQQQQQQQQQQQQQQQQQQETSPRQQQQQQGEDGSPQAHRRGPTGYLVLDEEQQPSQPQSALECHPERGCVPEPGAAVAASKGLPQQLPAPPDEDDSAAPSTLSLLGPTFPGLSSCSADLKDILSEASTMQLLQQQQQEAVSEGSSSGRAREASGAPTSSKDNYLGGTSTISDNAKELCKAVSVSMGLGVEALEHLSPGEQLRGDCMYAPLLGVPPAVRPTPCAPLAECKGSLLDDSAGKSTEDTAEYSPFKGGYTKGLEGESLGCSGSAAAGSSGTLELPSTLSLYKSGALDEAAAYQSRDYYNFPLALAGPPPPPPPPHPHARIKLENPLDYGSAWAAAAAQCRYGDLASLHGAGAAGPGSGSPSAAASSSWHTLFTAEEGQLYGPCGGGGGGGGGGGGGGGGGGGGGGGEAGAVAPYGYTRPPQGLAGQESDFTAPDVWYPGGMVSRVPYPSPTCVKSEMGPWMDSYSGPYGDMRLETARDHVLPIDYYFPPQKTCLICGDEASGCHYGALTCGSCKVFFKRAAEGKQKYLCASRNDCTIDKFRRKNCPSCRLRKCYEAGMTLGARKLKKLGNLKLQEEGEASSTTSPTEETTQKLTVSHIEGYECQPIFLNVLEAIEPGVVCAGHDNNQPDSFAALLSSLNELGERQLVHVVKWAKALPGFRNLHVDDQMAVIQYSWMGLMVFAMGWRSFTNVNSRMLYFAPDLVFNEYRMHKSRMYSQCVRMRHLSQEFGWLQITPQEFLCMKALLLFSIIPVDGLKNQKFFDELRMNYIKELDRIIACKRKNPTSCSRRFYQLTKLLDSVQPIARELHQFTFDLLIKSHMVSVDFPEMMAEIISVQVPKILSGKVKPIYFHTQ
In short: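 Luciferase luminescence is the read-out: compounds are tested for suppressing 0.5 nM R1881-driven MMTV reporter activity in MDA-kb2 cells after 16 hr at 37C.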

[19] = qHTS assay to identify small molecule antagonists of the sonic hedgehog signaling (Shh) pathway - cell viability counter screen (AID 1259367); also: nearly all actives have a fitted effect of over 55% in size
In short: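 Cells: 3T3 Gli1-Luc, 2,000/well, 4 hr pre-incubation. Compounds in DMSO, then conditioned medium. Incubation 24 hr, 37C, 5% CO2. CellTiter-Fluor at 23 hr, 1 hr, fluorescence.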

[20] = qHTS assay to identify small molecule phospholipidosis (PLD) inducers (AID 1259344; active = well fitted curve in the direction sought with a large enough effect; an effect the other way counts as inactive or inconclusive)
In short: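 Phospholipidosis is scored by imaging LipidTOX-stained pits in HepG2 cells exposed to compound for 24 h at 37 C; pit counts and integrated intensities per well and per cell serve as outputs.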

Row | Compound | Potency [1] | Potency [2] | Potency [3] | Potency [4] | Potency [5] | Potency [6] | Potency [7] | Potency [8] | Potency [9] | Potency [10] | Potency [11] | Potency [12] | Potency [13] | Potency [14] | Potency [15] | outcome [16] | Potency [17] | Potency [18] | Potency [19] | Potency [20]
1 | O=[N+]([O-])c1ccc2[nH]ncc2c1 | inactive | inactive | inactive | inactive | inactive | inactive | inactive | inactive | inactive | inactive | inactive | inactive | inactive | inactive | inactive | inactive | inactive | – | – | –
2 | Cc1cc(N)c2cc(NC(=O)Nc3ccc4nc(C)cc(N)c4c3)ccc2n1 | inactive | inactive | inactive | inactive | inactive | inactive | inactive | inactive | inactive | – | inactive | – | inactive | inactive | – | inactive | – | inactive | – | –
3 | C=CC1CC2C=CC1C2 (stereo unspecified) | inactive | inactive | inactive | inactive | inactive | inactive | inactive | inactive | inactive | inactive | inactive | inactive | inactive | inactive | inactive | inactive | inactive | – | inactive | –
4 | CCC(Cl)CCC(Cl)C(Cl)CC(Cl)C(Cl)C(Cl)CCl (stereo unspecified) | inactive | inactive | inactive | inactive | inactive | inactive | inactive | inactive | inactive | inactive | inactive | – | inactive | inactive | inactive | inactive | – | – | inactive | –
5 | C[C@@H]1C[C@H]2[C@@H]3CCC4=CC(=O)C=C[C@]4(C)[C@@]3(F)[C@@H](O)C[C@]2(C)[C@@]1(O)C(=O)COC(=O)c1ccncc1 | inactive | inactive | inactive | inactive | inactive | inactive | inactive | 1.07 µM (active) | inactive | inactive | inactive | inactive | inactive | inactive | inactive | inactive | inactive | – | – | –
6 | OC(C#CCN1CCCC1)(c1ccccc1)c1ccccc1 | inactive | inactive | inactive | inactive | inactive | inactive | inactive | inactive | inactive | inactive | inactive | – | inactive | inactive | inactive | inactive | 3.76 µM (active) | – | – | inactive
7 | CCOC(=O)C(=O)CCc1ccccc1 | inactive | inactive | inactive | inactive | inactive | inactive | inactive | inactive | inactive | inactive | inactive | inactive | inactive | inactive | inactive | inactive | inactive | inactive | – | –
8 | NCc1ccccc1Sc1ccccc1CO | inactive | inactive | inactive | inactive | inactive | inactive | – | inactive | inactive | inactive | inactive | inactive | inactive | inactive | inactive | inactive | inactive | inactive | inactive | inactive
